Reference: PubChem BioAssay
Active and inactive are the calls of the source.

Experiments:
[1] = compound effects on differentiated 3T3-L1 adipocyte viability – cell-based, 3T3-L1 adipocytes, calcein-AM fluorescence, 48 h, basal, profiling panel (AID 1163); details: 3T3-L1 adipocytes viability, higher = more signal
[2] = compound effects on hepatocellular carcinoma cell viability – HepG2, calcein-AM fluorescence, 48 h, basal, profiling panel (AID 1164); details: higher = more signal
[3] = compound effects on multiple myeloma cell viability – MM1S, calcein-AM fluorescence, 48 h, basal, profiling panel (AID 1165); details: higher = more signal;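 also: viability of MM1S multiple myeloma cells under basal unstimulated conditions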
[4] = calcein-AM signal in unstimulated myeloma cells – cell-based, calcein-AM fluorescence, 48 h, PK04 Diversity Set, profiling panel (AID 1166); details: RPMI8226 myeloma viability, higher = more signal;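 also: cells grown under basal conditions without added stimulus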
[5] = JC-1 mitochondrial signal, unstimulated HepG2 cells – cell-based, JC-1 fluorescence, 24 h, 100 nL compound, profiling panel (AID 1167); details: HepG2 mitochondrial potential, higher = more signal
[6] = JC-1 mitochondrial signal, unstimulated adipocytes – cell-based, JC-1 fluorescence, 3T3-L1 adipocytes, 24 h, 100 nL compound, profiling panel (AID 1168); details: JC-1 mitochondrial fluorescence, higher = more signal, called active from +8 up or from −8 down
[7] = JC-1 mitochondrial signal, unstimulated myeloma cells – cell-based, JC-1 fluorescence, RPMI8226, 24 h, 100 nL compound, profiling panel (AID 1169); details: JC-1 mitochondrial potential fluorescence, higher = more signal
[8] = JC-1 mitochondrial signal, unstimulated MM1S myeloma – cell-based, JC-1 fluorescence, 24 h, 100 nL compound, profiling panel (AID 1170); details: MM1S mitochondrial potential, higher = more signal
[9] = resazurin metabolic signal in A549 cells – cell-based, resazurin fluorescence, 24 h, PK04 Diversity Set, profiling panel (AID 1171); details: A549 viability, higher = more signal, called active from +8 up or from −8 down
[10] = resazurin metabolic signal in HepG2 cells – cell-based, resazurin fluorescence, 24 h, PK04 Diversity Set, profiling panel (AID 1172); details: HepG2 viability, higher = more signal
[11] = budding yeast growth changes without added modifier – OD600, strain BY4716, 24 h, basal condition, primary screen (AID 1173); details: S. cerevisiae BY4716 growth, OD600, 24 h; higher = more signal, called active from +8 up or from −8 down
[12] = viability profiling in MM1S myeloma cells – cell-based, resazurin fluorescence, basal, 24 h, PK04 Diversity Set, profiling panel (AID 1174); details: higher = more signal, called active from +8 up or from −8 down
[13] = target: Dihydroorotate dehydrogenase (quinone), mitochondrial (Plasmodium falciparum (isolate 3D7)) (UniProt Q08210); assay: inhibition of P. falciparum DHODH – biochemical, C-terminal His tag, absorbance 600 nm, primary screen (AID 1175); details: PfDHODH enzyme, DCIP absorbance 600 nm; higher = more signal, called active from +8 up or from −8 down;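 also: recombinant parasite enzyme with a five histidine tag at its C terminus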
[14] = growth modulation of vineyard yeast isolate – strain RM11-1a, OD600, basal, 24 h, primary screen (AID 1177);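 also: cultures grown under basal conditions with no added stressor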; details: S. cerevisiae RM11-1a growth, OD600, 24 h; higher = more signal, called active from +8 up or from −8 down
[15] = growth of efflux-deficient E. coli DRC39 – strain DRC39, OD650, 24 h, E. coli filamentation inducers, primary screen (AID 1178);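 also: growth measured as culture turbidity by optical density at 650 nm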; details: E. coli DRC39 acrAB, higher = more signal, called active from +8 up or from −8 down
[16] = growth of efflux-deficient E. coli DRC39 – strain DRC39, OD650, 48 h, E. coli filamentation inducers, primary screen (AID 1179);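 also: screen aims at cell division blockers that make cells filament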; details: E. coli DRC39 delta-acrAB growth, higher = more signal, called active from +8 up or from −8 down
[17] = viability profiling in RPMI8226 myeloma cells – cell-based, resazurin fluorescence, basal, 24 h, PK04 Diversity Set, profiling panel (AID 1180); details: higher = more signal;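 also: RPMI8826 multiple myeloma cell line at 5000 cells per well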
[18] = target: E3 ubiquitin-protein ligase XIAP (Homo sapiens) (UniProt P98170); assay: small molecules binding XIAP protein – biophysical, small-molecule microarray, fluorescence 635 nm, primary screen (AID 1181); details: higher = more signal;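 also: score merges 667 nm emission and signal to noise over triplicate slides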
[19] = system: XIP peptide (Xip251-270) binding; assay: XIP fragment 251-270 binding compounds – biochemical, small-molecule microarray, fluorescence 635/667 nm, 0.1 µg/mL protein, primary screen (AID 1182); details: fluorescent protein binding, 635 nm, higher = more signal, called active from +8 up or from −8 down
XIP peptide (Xip251-270) = assay: compounds binding XIP fragment 251-270 – biochemical, small-molecule microarray, fluorescence 635/667 nm, 0.5 µg/mL protein, primary screen (AID 1183); details: fluorescence 635 nm, higher = more signal

Sequence of E3 ubiquitin-protein ligase XIAP (Homo sapiens) (P98170 whole entry, looked up, the tested form may be a part): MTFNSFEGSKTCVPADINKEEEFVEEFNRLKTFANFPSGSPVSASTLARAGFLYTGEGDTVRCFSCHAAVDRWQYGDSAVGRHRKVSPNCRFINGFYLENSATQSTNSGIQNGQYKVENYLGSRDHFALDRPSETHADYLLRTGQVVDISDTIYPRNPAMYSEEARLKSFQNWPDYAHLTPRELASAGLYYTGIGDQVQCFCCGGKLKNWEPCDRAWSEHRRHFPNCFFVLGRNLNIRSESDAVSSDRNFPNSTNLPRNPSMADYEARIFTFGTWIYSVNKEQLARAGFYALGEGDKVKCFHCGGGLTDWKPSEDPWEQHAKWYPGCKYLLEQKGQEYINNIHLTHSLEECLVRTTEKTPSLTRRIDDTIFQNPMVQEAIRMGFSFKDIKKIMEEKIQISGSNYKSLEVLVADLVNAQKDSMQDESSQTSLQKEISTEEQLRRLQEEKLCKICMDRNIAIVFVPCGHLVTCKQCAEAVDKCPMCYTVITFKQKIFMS
Sequence of Dihydroorotate dehydrogenase (quinone), mitochondrial (Plasmodium falciparum (isolate 3D7)) (Q08210 whole entry, looked up): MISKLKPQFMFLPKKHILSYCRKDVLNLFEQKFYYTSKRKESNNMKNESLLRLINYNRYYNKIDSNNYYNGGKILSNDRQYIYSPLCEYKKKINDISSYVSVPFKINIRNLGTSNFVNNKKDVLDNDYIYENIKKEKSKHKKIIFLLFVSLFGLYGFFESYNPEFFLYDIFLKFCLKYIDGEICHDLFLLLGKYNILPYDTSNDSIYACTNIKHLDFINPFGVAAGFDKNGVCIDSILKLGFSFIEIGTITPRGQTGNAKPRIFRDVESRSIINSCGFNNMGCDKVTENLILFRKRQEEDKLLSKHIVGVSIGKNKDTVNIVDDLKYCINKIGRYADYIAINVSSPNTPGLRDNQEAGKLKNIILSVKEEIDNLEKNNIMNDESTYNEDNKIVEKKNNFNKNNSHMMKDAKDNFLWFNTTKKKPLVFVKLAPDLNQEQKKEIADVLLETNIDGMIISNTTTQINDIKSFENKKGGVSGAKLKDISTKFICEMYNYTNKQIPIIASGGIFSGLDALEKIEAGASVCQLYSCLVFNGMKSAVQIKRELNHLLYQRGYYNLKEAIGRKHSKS

## COC(=O)[C@@]1(CCC(=O)OC(C)(C)C)COC(c2ccc(OCCCO)cc2)=N1
[1]
  z-score: 1.52
[2]
  z-score: -0.528
[3]
  z-score: 0.203
[4]
  z-score: -0.0712
[5]
  z-score: -0.407
[6]
  z-score: -0.0189 (inactive)
[7]
  z-score: 0.614
[8]
  z-score: 0.396
[9]
  z-score: 0.307 (inactive)
[10]
  z-score: 0.863
[11]
  z-score: -1.27 (inactive)
[12]
  z-score: 0.867 (inactive)
[13]
  composite z-score: -0.402 (inactive)
[14]
  z-score: -0.612 (inactive)
[15]
  z-score: 2.83 (inactive)
[16]
  z-score: 1.14 (inactive)
[17]
  z-score: 1.1
[18]
  composite z-score: -0.217
[19]
  composite z-score: -0.191 (inactive)
XIP peptide (Xip251-270)
  composite z-score: -1.66

## CC(C)N1C(=O)c2ccccc2[C@@H](C(=O)NCc2ccccc2)[C@@H]1c1ccc(CO)cc1
[1]
  z-score: 1.05
[2]
  z-score: -0.179
[3]
  z-score: -0.601
[4]
  z-score: 0.0541
[5]
  z-score: 0.617
[6]
  z-score: -0.0455 (inactive)
[7]
  z-score: 0.115
[8]
  z-score: -0.251
[9]
  z-score: 1.05 (inactive)
[10]
  z-score: 0.595
[11]
  z-score: 0.25 (inactive)
[12]
  z-score: 1.51 (inactive)
[13]
  composite z-score: 0.578 (inactive)
[14]
  z-score: 1.49 (inactive)
[15]
  z-score: 0.541 (inactive)
[16]
  z-score: 0.169 (inactive)
[17]
  z-score: 1.01
[18]
  composite z-score: -0.0095
[19]
  composite z-score: 0.482 (inactive)
XIP peptide (Xip251-270)
  composite z-score: -0.988

## C=CCC(OC(C)=O)[C@@H]1[C@@H](N(Cc2ccc(-c3ccccc3)cc2)C(=O)c2ccc(-c3ccccc3)cc2)c2cc(OCCCO)ccc2N1C(=O)c1ccc(-c2ccccc2)cc1 (stereo not given in full)
[1]
  z-score: 0.948
[2]
  z-score: 0.623
[3]
  z-score: 0.787
[4]
  z-score: 0.18
[5]
  z-score: 2.74
[6]
  z-score: 0.111 (inactive)
[7]
  z-score: -0.176
[8]
  z-score: -0.0803
[9]
  z-score: 1.4 (inactive)
[10]
  z-score: 1.46
[11]
  z-score: -0.435 (inactive)
[12]
  z-score: 1.4 (inactive)
[13]
  composite z-score: 0.169 (inactive)
[14]
  z-score: -0.738 (inactive)
[15]
  z-score: 1.34 (inactive)
[16]
  z-score: 0.995 (inactive)
[17]
  z-score: 0.899
[18]
  composite z-score: -0.0102
[19]
  composite z-score: -0.959 (inactive)
XIP peptide (Xip251-270)
  composite z-score: -0.58

## C[N+](C)(C)CCCCNC(=O)[C@@H]1C[C@@H]2C(=O)NCC(=O)N2[C@@H]1c1cccc(OCCO)c1
[1]
  z-score: -0.0369
[2]
  z-score: 0.653
[3]
  z-score: 0.499
[4]
  z-score: 0.089
[5]
  z-score: 1.04
[6]
  z-score: 0.294 (inactive)
[7]
  z-score: -0.361
[8]
  z-score: -0.552
[9]
  z-score: -0.105 (inactive)
[10]
  z-score: 0.165
[11]
  z-score: -0.0902 (inactive)
[12]
  z-score: 1.38 (inactive)
[13]
  composite z-score: -27.8 (active)
[14]
  z-score: -1.21 (inactive)
[15]
  z-score: 1.87 (inactive)
[16]
  z-score: 1.77 (inactive)
[17]
  z-score: 0.356
[18]
  composite z-score: 0.602
[19]
  composite z-score: 0.71 (inactive)
XIP peptide (Xip251-270)
  composite z-score: 0.865

## C[N+](C)(C)CCCC[C@@H]1NC(=O)[C@@H]2C[C@H](C(=O)NCCCCCNC(=O)CS)[C@H](c3ccc(O)cc3)N2C1=O
[1]
  z-score: 1.09
[2]
  z-score: -0.792
[3]
  z-score: -0.982
[4]
  z-score: 0.027
[5]
  z-score: 2
[6]
  z-score: 0.385 (inactive)
[7]
  z-score: 0.289
[8]
  z-score: -0.336
[9]
  z-score: 1.09 (inactive)
[10]
  z-score: -0.122
[11]
  z-score: -1.15 (inactive)
[12]
  z-score: 0.941 (inactive)
[13]
  composite z-score: -1.15 (inactive)
[14]
  z-score: -1.36 (inactive)
[15]
  z-score: 0.513 (inactive)
[16]
  z-score: 0.355 (inactive)
[17]
  z-score: 1.55
[18]
  composite z-score: 0.0471
[19]
  composite z-score: 0.609 (inactive)
XIP peptide (Xip251-270)
  composite z-score: 0.184

## C=CC[C@]1(C(=O)N(C)C)N=C(c2ccc(OCCCO)cc2)O[C@H]1c1ccccc1CN=[N+]=[N-]
[1]
  z-score: 0.988
[2]
  z-score: 1.18
[3]
  z-score: -1.17
[4]
  z-score: -0.862
[5]
  z-score: 2.11
[6]
  z-score: 0.0328 (inactive)
[7]
  z-score: -0.942
[8]
  z-score: -0.587
[9]
  z-score: 1.26 (inactive)
[10]
  z-score: 0.481
[11]
  z-score: -1.26 (inactive)
[12]
  z-score: 0.838 (inactive)
[13]
  composite z-score: -0.0916 (inactive)
[14]
  z-score: -0.197 (inactive)
[15]
  z-score: 1.53 (inactive)
[16]
  z-score: 0.442 (inactive)
[17]
  z-score: 0.747
[18]
  composite z-score: 0.0471
[19]
  composite z-score: 0.137 (inactive)
XIP peptide (Xip251-270)
  composite z-score: 0.53

## CN1C=C(C(=O)OCCS(C)(=O)=O)C(C(=O)OCCS(C)(=O)=O)=CC(CCCO)=CC1c1cccs1 (stereo not given)
[1]
  z-score: 0.778
[2]
  z-score: 0.615
[3]
  z-score: 0.175
[4]
  z-score: -0.249
[5]
  z-score: 1.9
[6]
  z-score: 1.93 (inactive)
[7]
  z-score: 0.0813
[8]
  z-score: 0.885
[9]
  z-score: 0.776 (inactive)
[10]
  z-score: 0.666
[11]
  z-score: -3.06 (inactive)
[12]
  z-score: 1.07 (inactive)
[13]
  composite z-score: -4.08 (inactive)
[14]
  z-score: -1.01 (inactive)
[15]
  z-score: 1.26 (inactive)
[16]
  z-score: 0.676 (inactive)
[17]
  z-score: 0.602
[18]
  composite z-score: 0.0374
[19]
  composite z-score: -0.64 (inactive)
XIP peptide (Xip251-270)
  composite z-score: -0.254

## C=CCC(OC(C)=O)[C@@H]1[C@@H](N(Cc2ccc(-c3cccc(C(F)(F)F)c3)o2)C(=O)c2ccc(-c3ccccc3)cc2)c2cc(OCCCO)ccc2N1C(=O)Cc1ccc(OC)cc1 (stereo not given in full)
[1]
  z-score: 0.935
[2]
  z-score: 1.29
[3]
  z-score: 1.18
[4]
  z-score: 0.72
[5]
  z-score: 3.72
[6]
  z-score: 0.0243 (inactive)
[7]
  z-score: -0.598
[8]
  z-score: 1.36
[9]
  z-score: 0.797 (inactive)
[10]
  z-score: 0.421
[11]
  z-score: 0.0438 (inactive)
[12]
  z-score: 1.29 (inactive)
[13]
  composite z-score: 0.0258 (inactive)
[14]
  z-score: -0.93 (inactive)
[15]
  z-score: 1.98 (inactive)
[16]
  z-score: 1.21 (inactive)
[17]
  z-score: 1.32
[18]
  composite z-score: -0.0525
[19]
  composite z-score: 0.163 (inactive)
XIP peptide (Xip251-270)
  composite z-score: -0.653

## Cc1ccc(N2C(=O)c3ccccc3[C@](C)(C(=O)NC3CC3)[C@@H]2c2ccc(CO)cc2)nc1
[1]
  z-score: 0.995
[2]
  z-score: 0.0786
[3]
  z-score: 0.47
[4]
  z-score: 0.442
[5]
  z-score: 0.587
[6]
  z-score: -0.73 (inactive)
[7]
  z-score: 0.36
[8]
  z-score: 0.259
[9]
  z-score: 1.1 (inactive)
[10]
  z-score: 0.403
[11]
  z-score: -1.76 (inactive)
[12]
  z-score: 1.55 (inactive)
[13]
  composite z-score: 0.0264 (inactive)
[14]
  z-score: -0.224 (inactive)
[15]
  z-score: 0.256 (inactive)
[16]
  z-score: 0.143 (inactive)
[17]
  z-score: 1.51
[18]
  composite z-score: 0.0253
[19]
  composite z-score: -0.485 (inactive)
XIP peptide (Xip251-270)
  composite z-score: -0.777
